# According to PubChem BioAssay:
# Some of the results follow. Activity calls are given as the source filed them. Unless noted, no stated cut-off is given here; in the data, active means activity above about 50%; inactive means the rest.
# Biological target: COP9 signalosome complex subunit 5 (Homo sapiens) (UniProt Q92905)
# Assay: blockers of CSN-driven cullin deneddylation – biochemical, fluorescence polarization, single concentration, SCF-Nedd8OG substrate, confirmation (AID 720654; in the data active means inhibition above about 50%;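 further: 0% = DMSO with enzyme and 100% = no enzyme wells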)
# Details: Csn5 deneddylation of SCF-Nedd8OG, 90 min, at 16.6 µM, stronger effect = higher value
# Chain of COP9 signalosome complex subunit 5 (Homo sapiens) (Q92905 whole entry, looked up, one chain of several): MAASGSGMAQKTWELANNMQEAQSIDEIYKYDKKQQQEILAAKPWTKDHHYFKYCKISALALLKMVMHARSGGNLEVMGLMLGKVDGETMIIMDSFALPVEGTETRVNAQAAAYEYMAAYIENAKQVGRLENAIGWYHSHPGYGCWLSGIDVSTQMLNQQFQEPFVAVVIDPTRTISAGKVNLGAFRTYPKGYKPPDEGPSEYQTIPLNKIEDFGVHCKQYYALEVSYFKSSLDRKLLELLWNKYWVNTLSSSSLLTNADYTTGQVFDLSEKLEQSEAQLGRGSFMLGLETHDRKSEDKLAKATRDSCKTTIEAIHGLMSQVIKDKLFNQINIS
row,SMILES,inhibition
1,CCN1/C(=C\c2ccc3ccccc3[n+]2CC)Sc2cc(C)ccc21,24% (inactive)
2,COc1cccc(/C=N/NC(=O)c2[nH]nc3c2CCc2ccccc2-3)c1O,20.6% (inactive)
3,CC[n+]1cc(C)ccc1/C=C/c1ccc(N(C)C)cc1,56.8% (active)

# Biological target: 72 kDa type IV collagenase (Homo sapiens) (UniProt P08253)
# Sequence (P08253 whole entry, looked up): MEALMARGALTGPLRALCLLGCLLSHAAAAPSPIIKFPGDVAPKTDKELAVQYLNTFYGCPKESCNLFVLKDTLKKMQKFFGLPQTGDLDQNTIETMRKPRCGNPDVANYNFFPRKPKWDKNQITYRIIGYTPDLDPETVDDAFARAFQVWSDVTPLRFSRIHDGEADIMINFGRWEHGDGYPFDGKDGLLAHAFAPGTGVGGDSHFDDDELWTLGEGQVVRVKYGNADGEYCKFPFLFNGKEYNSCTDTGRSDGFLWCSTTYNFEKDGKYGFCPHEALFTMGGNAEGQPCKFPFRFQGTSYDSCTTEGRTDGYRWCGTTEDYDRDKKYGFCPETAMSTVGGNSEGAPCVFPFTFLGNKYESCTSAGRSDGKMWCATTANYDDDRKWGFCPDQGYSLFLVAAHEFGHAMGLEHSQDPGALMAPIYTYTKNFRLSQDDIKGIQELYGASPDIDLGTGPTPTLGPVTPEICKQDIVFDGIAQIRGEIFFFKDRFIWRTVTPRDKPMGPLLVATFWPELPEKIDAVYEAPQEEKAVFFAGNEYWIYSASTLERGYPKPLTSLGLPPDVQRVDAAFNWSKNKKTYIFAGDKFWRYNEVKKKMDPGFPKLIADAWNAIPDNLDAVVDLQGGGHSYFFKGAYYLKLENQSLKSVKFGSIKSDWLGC
# Assay: human MMP-2 inhibitors, single-point check – biochemical, fluorescence, single concentration, counter-screen for CSN deneddylation inhibitor project, confirmation (AID 720655;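 active means corrected plate-normalized z-score of 5 or more, or -5 or less, or inhibition of 15% or more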;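 further: plate controls were DMSO wells with enzyme for no effect and buffer wells lacking MMP-2 for full effect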)
# Details: recombinant MMP-2, FRET substrate fluorescence, 60 min; at 16.6 µM
row,SMILES,inhibition
1,CCN1/C(=C\c2ccc3ccccc3[n+]2CC)Sc2cc(C)ccc21,-3.14% (inactive)
2,COc1cccc(/C=N/NC(=O)c2[nH]nc3c2CCc2ccccc2-3)c1O,34.7% (active)
3,CC[n+]1cc(C)ccc1/C=C/c1ccc(N(C)C)cc1,-78.8% (active)
4,Cn1ccc(=Nc2ccc(NC(=O)c3ccc(N=c4ccn(C)c5ccc([N+](=O)[O-])cc45)cc3)cc2)cc1,61.8% (active)

# Biological target: Prothrombin (Bos taurus) (UniProt P00735)
# Sequence (P00735 whole entry, looked up): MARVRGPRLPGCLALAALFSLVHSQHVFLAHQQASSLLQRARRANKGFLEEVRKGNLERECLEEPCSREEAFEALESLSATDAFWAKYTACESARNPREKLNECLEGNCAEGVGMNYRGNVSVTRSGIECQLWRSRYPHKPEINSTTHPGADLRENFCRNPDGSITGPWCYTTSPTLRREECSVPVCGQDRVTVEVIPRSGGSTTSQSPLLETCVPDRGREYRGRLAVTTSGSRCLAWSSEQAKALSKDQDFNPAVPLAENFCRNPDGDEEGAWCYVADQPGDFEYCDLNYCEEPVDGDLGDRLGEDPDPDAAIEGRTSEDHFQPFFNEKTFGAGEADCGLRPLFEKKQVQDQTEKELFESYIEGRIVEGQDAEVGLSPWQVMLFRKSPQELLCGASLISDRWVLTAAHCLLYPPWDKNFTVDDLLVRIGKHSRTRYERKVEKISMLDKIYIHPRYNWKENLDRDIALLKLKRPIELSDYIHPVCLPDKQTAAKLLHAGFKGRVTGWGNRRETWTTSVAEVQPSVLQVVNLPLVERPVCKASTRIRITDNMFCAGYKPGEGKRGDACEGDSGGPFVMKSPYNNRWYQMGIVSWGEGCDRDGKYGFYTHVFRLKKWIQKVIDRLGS
# Assay: thrombin cleavage blockers, FP readout – biochemical, fluorescence polarization, single concentration, counter-screen for CSN deneddylation inhibitor project, confirmation (AID 720656;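 active means inhibition at or above a set limit, with a fluorescence interference ratio between 0.5 and a set maximum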)
# Details: bovine thrombin cleavage of Ub4-pepOG, at 16.6 µM, stronger effect = higher value
row,SMILES,inhibition
1,CCN1/C(=C\c2ccc3ccccc3[n+]2CC)Sc2cc(C)ccc21,43.3% (inactive)
2,COc1cccc(/C=N/NC(=O)c2[nH]nc3c2CCc2ccccc2-3)c1O,30.2% (active)
3,CC[n+]1cc(C)ccc1/C=C/c1ccc(N(C)C)cc1,63.1% (active)
4,Cn1ccc(=Nc2ccc(NC(=O)c3ccc(N=c4ccn(C)c5ccc([N+](=O)[O-])cc45)cc3)cc2)cc1,-10.3% (inactive)

# Biological target: PEG-3 (UniProt Q6IN02)
# Sequence (Q6IN02 whole entry, looked up): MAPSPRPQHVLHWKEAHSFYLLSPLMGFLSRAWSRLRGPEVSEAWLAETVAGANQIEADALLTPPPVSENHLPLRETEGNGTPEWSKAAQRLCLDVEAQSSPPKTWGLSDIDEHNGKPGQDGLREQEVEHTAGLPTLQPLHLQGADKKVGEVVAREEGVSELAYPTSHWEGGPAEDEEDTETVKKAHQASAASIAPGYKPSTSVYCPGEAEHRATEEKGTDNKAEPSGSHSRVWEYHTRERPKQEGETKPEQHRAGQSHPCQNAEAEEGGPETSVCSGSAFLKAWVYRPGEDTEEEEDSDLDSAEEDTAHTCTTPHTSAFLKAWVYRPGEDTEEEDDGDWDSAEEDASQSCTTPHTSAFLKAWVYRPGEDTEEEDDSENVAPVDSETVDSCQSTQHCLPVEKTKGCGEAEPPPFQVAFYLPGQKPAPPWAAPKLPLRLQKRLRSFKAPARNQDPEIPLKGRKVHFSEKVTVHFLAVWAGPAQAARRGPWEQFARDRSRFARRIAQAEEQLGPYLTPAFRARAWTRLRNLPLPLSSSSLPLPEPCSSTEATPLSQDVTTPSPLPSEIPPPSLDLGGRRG
# Assay: inhibition of PEG-3 promoter-driven reporter – cell-based, HeLa, luciferase, CREF/GAPDH counter-screen panel, dose response (AID 624167)
# Details: CREF/GAPDH counter-screens; HeLa PEG-Prom luciferase reporter, overnight, run 1, dose range 1, at 100 µM (top of the series) unless noted
row,SMILES,inhibition
1,COc1ccc(Nc2ncnc3ccc(Br)cc23)c(OC)c1,88.3%
2,OCCCNc1nccc(-c2cc(Nc3cccc(Cl)c3)ncn2)n1,94%
3,CC(C)(C)c1ccc(Oc2ccc(N)cc2)cc1,99.3%

# Biological target: PEG-3 (UniProt Q6IN02)
# Assay: as above
# Details: CREF/GAPDH counter-screens; HeLa PEG-Prom luciferase reporter, overnight, run 2, dose range 1, at 100 µM (top of the series) unless noted
row,SMILES,inhibition
1,COc1ccc(Nc2ncnc3ccc(Br)cc23)c(OC)c1,91.8%
2,OCCCNc1nccc(-c2cc(Nc3cccc(Cl)c3)ncn2)n1,97.4%
3,CC(C)(C)c1ccc(Oc2ccc(N)cc2)cc1,99.2%

# Tested on: Rat fibroblasts (CREF)
# Assay: as above
# Details: CREF/GAPDH counter-screens; run 1, dose range 1, at 100 µM (top of the series)
row,SMILES,inhibition
1,COc1ccc(Nc2ncnc3ccc(Br)cc23)c(OC)c1,44.4%
2,OCCCNc1nccc(-c2cc(Nc3cccc(Cl)c3)ncn2)n1,14.7%
3,CC(C)(C)c1ccc(Oc2ccc(N)cc2)cc1,60.1%

# Tested on: Rat fibroblasts (CREF)
# Assay: as above
# Details: CREF/GAPDH counter-screens; run 2, dose range 1, at 100 µM (top of the series)
row,SMILES,inhibition
1,COc1ccc(Nc2ncnc3ccc(Br)cc23)c(OC)c1,38.7%
2,OCCCNc1nccc(-c2cc(Nc3cccc(Cl)c3)ncn2)n1,62.3%
3,CC(C)(C)c1ccc(Oc2ccc(N)cc2)cc1,83.1%

# Biological target: Tumor necrosis factor receptor superfamily member 10B (Homo sapiens) (UniProt O14763)
# Sequence (O14763 whole entry, looked up): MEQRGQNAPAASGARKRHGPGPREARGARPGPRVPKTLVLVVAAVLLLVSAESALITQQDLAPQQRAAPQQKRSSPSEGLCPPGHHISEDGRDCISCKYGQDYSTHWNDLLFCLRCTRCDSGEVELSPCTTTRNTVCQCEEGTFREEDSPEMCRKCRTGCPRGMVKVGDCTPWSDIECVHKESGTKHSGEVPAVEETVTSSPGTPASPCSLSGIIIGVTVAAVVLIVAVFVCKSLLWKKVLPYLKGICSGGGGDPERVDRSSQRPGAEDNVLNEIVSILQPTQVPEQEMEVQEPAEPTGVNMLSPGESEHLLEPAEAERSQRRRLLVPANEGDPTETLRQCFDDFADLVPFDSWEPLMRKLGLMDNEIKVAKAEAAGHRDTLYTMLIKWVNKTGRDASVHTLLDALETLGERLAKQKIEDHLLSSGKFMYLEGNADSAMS
# Assay: viability loss of caspase-8 NB7 cells with TRAIL – with/without TRAIL, luminescence panel, confirmation (AID 651596)
# Details: NB7 neuroblastoma + caspase-8, TRAIL sensitization, NB7 Caspase-8, with TRAIL, mean of runs, at 10 µM, stronger effect = higher value
row,SMILES,activity
1,Cc1cccc(/C(N)=N/OC(=O)c2ccccc2Cl)c1,77.6%
2,O=C(Nc1nc2ccccc2s1)c1ccc2c(c1)OCO2,78.8%
3,NC(=O)c1c(NC(=O)c2ccccc2)sc2c1CCCC2,51.6%
4,CC1(C)CC(N2CCN(C(c3ccccc3)c3ccccc3)CC2)=CC(=[N+]2CCCCC2)C1,74.7%
5,COC(=O)Cc1[nH]n(-c2nc3ccccc3s2)c(=O)c1C(C)=Nc1ccc(OC)cc1,47%
6,c1ccc2[nH]c(-c3nc4ccccc4[nH]3)nc2c1,80.2%
7,NC(N)=N/N=C/c1ccc(OCc2ccc(Cl)cc2Cl)cc1,58.8%

# Tested on: not listed separately
# Assay: as above
# Details: NB7 neuroblastoma + caspase-8, without TRAIL, NB7 Caspase-8, without TRAIL, mean of runs, at 10 µM
row,SMILES,activity
1,Cc1cccc(/C(N)=N/OC(=O)c2ccccc2Cl)c1,84.8%
2,O=C(Nc1nc2ccccc2s1)c1ccc2c(c1)OCO2,76.8%
3,NC(=O)c1c(NC(=O)c2ccccc2)sc2c1CCCC2,58%
4,CC1(C)CC(N2CCN(C(c3ccccc3)c3ccccc3)CC2)=CC(=[N+]2CCCCC2)C1,56.2%
5,COC(=O)Cc1[nH]n(-c2nc3ccccc3s2)c(=O)c1C(C)=Nc1ccc(OC)cc1,40.9%
6,c1ccc2[nH]c(-c3nc4ccccc4[nH]3)nc2c1,77.8%
7,NC(N)=N/N=C/c1ccc(OCc2ccc(Cl)cc2Cl)cc1,95.5%
